Reference: PubChem BioAssay AID2650 (Broad Institute, 2010)
The whole screen tested about 320,000 compounds, of which about 320 (0.1%) were called active. Shown is part of a subset that was picked to be rich in actives. Unmarked numbers belong to inactive results.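 Rule for the calls: active = more than half of replicates show inhibition above 20%; inconclusive = some but at most half of replicates above 20% inhibition; inactive = no replicate shows inhibition above 20%.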

Each compound was assayed against Glycogen synthase kinase-3 alpha (Homo sapiens) (UniProt P49840) (assay: blockers of GSK3A enzyme activity – biochemical, luminescence, cell-free homogeneous, HTS, primary screen (AID 2650;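 note: GST-tagged GSK-3 alpha with peptide substrate and 25 µM ATP; 0% = DMSO neutral wells and 100% = GW8510 positive control wells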)). Conditions: GSK-3 alpha kinase, ADP-Glo luminescence, 60 min; at 10 µM; hits give high values.
Glycogen synthase kinase-3 alpha (Homo sapiens), sequence (P49840 whole entry, looked up): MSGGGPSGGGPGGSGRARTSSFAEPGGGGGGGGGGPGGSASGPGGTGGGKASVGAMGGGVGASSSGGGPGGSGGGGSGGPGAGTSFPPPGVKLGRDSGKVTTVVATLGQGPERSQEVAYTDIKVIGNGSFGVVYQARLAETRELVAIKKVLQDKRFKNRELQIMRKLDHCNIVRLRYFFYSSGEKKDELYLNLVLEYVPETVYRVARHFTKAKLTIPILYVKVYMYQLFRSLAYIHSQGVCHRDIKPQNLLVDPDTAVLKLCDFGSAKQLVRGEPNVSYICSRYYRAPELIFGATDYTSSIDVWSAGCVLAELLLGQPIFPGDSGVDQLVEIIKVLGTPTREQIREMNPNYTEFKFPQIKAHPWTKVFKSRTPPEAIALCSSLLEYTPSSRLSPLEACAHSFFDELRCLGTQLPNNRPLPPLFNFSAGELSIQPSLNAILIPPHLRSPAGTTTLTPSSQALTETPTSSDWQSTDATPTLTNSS

Row | Structure (SMILES) | inhibition
1 | Oc1ccc(-c2nnc(Nc3ccccc3)c3ccccc23)cc1 | 0.551%
2 | O=C(NCc1csc(-c2cccs2)n1)C1CC1 | 0.318%
3 | O=C(Nc1ccc(Cl)c(Cl)c1)N1CC=C(c2ccccc2)CC1 | -0.494%
4 | O=C(OCC1O[C@@H](OC(=O)c2cc(O)c(O)c(O)c2)[C@@H](OC(=O)c2cc(O)c(O)c(O)c2)[C@@H](OC(=O)c2cc(O)c(O)c(O)c2)[C@@H]1OC(=O)c1cc(O)c(O)c(O)c1)c1cc(O)c(O)c(O)c1 (some centres not stated) | 57.5% (active)
5 | O=c1c2c3c(sc2n(CCN2CCCC2)c(=O)n1Cc1ccccc1)CCCCC3 | 0.297%
6 | CC(C)n1cnc2c(NCc3ccccc3)cc(N[C@@H](CO)Cc3ccccc3)cc21 | -3.52%
7 | CCCC1NC(=S)NC(C)=C1C(C)=O (configuration not stated) | -1.05%
8 | C=C(C)CNC(=S)Nc1ccc(S(=O)(=O)Nc2cnc3ccccc3n2)cc1 | -0.344%
9 | CCCOc1ccc(Cc2c(O)nc(N)[nH]c2=O)cc1C | -0.849%
10 | O=C(OCC(=O)N(CCc1ccccc1)Cc1ccccc1)c1ccccc1[N+](=O)[O-] | 0.711%
11 | COc1ccc2nc3n(c(=O)c2c1)-c1ccc(Cl)cc1C(=O)NC3Cc1ccccc1 (configuration not stated) | -2.35%
12 | COc1ccc(NC(=O)CN2C(=O)COc3ccc(S(=O)(=O)N4CCOCC4)cc32)c(OC)c1 | -0.917%
13 | Cc1ccc(NC(=O)CN(C)C(=O)c2ccc(Cl)c(S(=O)(=O)NCc3ccco3)c2)cc1 | -2.08%
14 | Cc1ccc(N2C(=O)CC(N3CCSCC3)C2=O)c(C)c1 (configuration not stated) | -1.07%
15 | O=C1/C(=C/c2ccc3c(c2)OCO3)Oc2cc(OCC(=O)N3CC(O)C[C@H]3C(=O)O)ccc21 (some centres not stated) | 58.3% (active)
16 | Cc1noc(C)c1NC(=O)Nc1cccc2c1O[C@H](CN(C)C(=O)Nc1ccccc1)[C@@H](C)CN([C@H](C)CO)C2=O | -4.19%
17 | CCOc1ccc(S(=O)(=O)NCCC(=O)NCC(C)(C)N2CCOCC2)cc1 | -4.12%
18 | COC(=O)c1cc(CNC(=O)CC(C)c2ccccc2)ccc1OC (configuration not stated) | -0.449%
19 | O=C(O)CCCN1C(=O)C2C3c4ccccc4C(c4ccccc43)[C@@H]2C1=O (some centres not stated) | -1.27%
20 | COc1ccccc1NC(=O)CCSc1nnc(-c2ccc(O)cc2)o1 | 61% (active)
21 | CCOc1ccc(CCNC(=O)C(CC)n2nc(C)n3c(cc4sccc43)c2=O)cc1OCC (configuration not stated) | 8.43%
22 | CC(C)c1ccc(/C=C2\NC(=O)NC2=O)cc1 | 24.7%
23 | COc1ccccc1-c1nnc2n1N=C(c1ccc(OC(F)F)c(OCC3CC3)c1)CS2 | -2.55%
24 | CCCN1C2=C(C(=O)CCC2)C(c2ccc(O)c(Br)c2)C2=C1CCCC2=O | 0.35%
25 | Cc1cc(C)nc(NS(=O)(=O)c2ccc(N3C(=O)C4CCCCC4C3=O)cc2)n1 (configuration not stated) | 1.53%
26 | CCCNC(=S)N1CCC(NC(=O)C23CC4CC(CC(C4)C2)C3)CC1 | -1.14%
27 | COc1ccc(Cn2c(C)c(C)c(C#N)c2NC(=O)Nc2ccc(F)cc2)cc1 | -1.46%
